The panel holds about 83,000 compounds, 20% with a hit somewhere; the sample as a whole holds those more often.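 Method: cells in 96-well plates; compound added at one concentration; 48 h incubation; percent growth measured; values under 10 scored active.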 Activity calls are given as the source filed them.
Columns and labels:
Experiment in all cases: NCI-60 one-dose screen, 48 h (100 = growth as untreated, 0 = no growth, -100 = all killed)
Conditions in all cases: 10 µM unless noted
NCI-H23 lung = test system: NCI-H23 lung
NCI-H226 lung = test system: NCI-H226 lung
NCI-H322M lung = test system: NCI-H322M lung
HOP-62 NSCLC = test system: HOP-62 NSCLC
NCI-H460 lung = test system: NCI-H460 lung
HOP-92 NSCLC = test system: HOP-92 NSCLC
NCI-H522 lung = test system: NCI-H522 lung
A549/ATCC NSCLC = test system: A549/ATCC NSCLC
786-0 renal = test system: 786-0 renal
COLO 205 colon = test system: COLO 205 colon
DU-145 prostate = test system: DU-145 prostate
K-562 leukemia = test system: K-562 leukemia
MALME-3M melanoma = test system: MALME-3M melanoma
MDA-MB-231 breast = test system: MDA-MB-231 breast
RXF 393 renal = test system: RXF 393 renal
SF-268 CNS = test system: SF-268 CNS
SF-295 CNS = test system: SF-295 CNS
SF-539 CNS = test system: SF-539 CNS
UACC-257 melanoma = test system: UACC-257 melanoma
M14 melanoma = test system: M14 melanoma

Measured: growth

CCCNC(=O)c1cn2ncnc(Nc3cc(C(=O)NC4CC4)ccc3C)c2c1C
active: MALME-3M melanoma 3.42%
inactive: NCI-H23 lung 24.6% | NCI-H226 lung 42.1% | NCI-H322M lung 47.5% | HOP-62 NSCLC 81.1% | NCI-H460 lung 66.8% | HOP-92 NSCLC 74.6% | NCI-H522 lung 79.1% | A549/ATCC NSCLC 63.3% | 786-0 renal 99% | COLO 205 colon 88.9% | DU-145 prostate 103% | K-562 leukemia 85% | MDA-MB-231 breast 79.2% | RXF 393 renal 40% | SF-268 CNS 88% | SF-295 CNS 79.5% | SF-539 CNS 77.3% | UACC-257 melanoma 65.6% | M14 melanoma 92.4%

Cn1nccc1Nc1nccc(-c2ccn([C@H](CO)c3ccc(Cl)c(F)c3)c(=O)c2)n1
active: MALME-3M melanoma 0.796% | UACC-257 melanoma 1.1%
inactive: NCI-H23 lung 68.5% | NCI-H226 lung 110% | NCI-H322M lung 61% | HOP-62 NSCLC 78.8% | NCI-H460 lung 99.5% | HOP-92 NSCLC 103% | NCI-H522 lung 71.2% | A549/ATCC NSCLC 72.3% | 786-0 renal 93% | COLO 205 colon 14.4% | DU-145 prostate 93.5% | K-562 leukemia 84.2% | MDA-MB-231 breast 90.8% | RXF 393 renal 108% | SF-268 CNS 96.4% | SF-295 CNS 98.3% | SF-539 CNS 104% | M14 melanoma 24.3%

Cc1c(NC(=O)OC[C@@H]2COCCN2)cn2ncnc(Nc3ccc4c(cnn4Cc4cccc(F)c4)c3)c12
inactive: DU-145 prostate 10.1% | K-562 leukemia 11.5% | SF-295 CNS 14.6%
active: NCI-H23 lung -12.9% | NCI-H226 lung -1.69% | NCI-H322M lung -1.86% | HOP-62 NSCLC -25% | NCI-H460 lung 4.49% | HOP-92 NSCLC -12.7% | NCI-H522 lung -30.4% | A549/ATCC NSCLC -9.38% | 786-0 renal 0.0698% | COLO 205 colon -45.4% | MALME-3M melanoma -27% | MDA-MB-231 breast 1.06% | RXF 393 renal -62.4% | SF-268 CNS -2.37% | SF-539 CNS -52.4% | UACC-257 melanoma -31.3% | M14 melanoma -29.3%

O=C(Nc1ccc(-c2ccnc(Nc3ccc(N4CCOCC4)cc3)n2)cc1)[C@@H]1CCCN1
active: RXF 393 renal 5.11%
inactive: NCI-H23 lung 65.6% | NCI-H226 lung 48.6% | NCI-H322M lung 67.6% | HOP-62 NSCLC 33.6% | NCI-H460 lung 50.7% | HOP-92 NSCLC 50.2% | NCI-H522 lung 48.3% | A549/ATCC NSCLC 45% | 786-0 renal 40.3% | COLO 205 colon 44.6% | DU-145 prostate 67.1% | K-562 leukemia 16% | MALME-3M melanoma 71.5% | MDA-MB-231 breast 48.6% | SF-268 CNS 55.6% | SF-295 CNS 35.9% | SF-539 CNS 25.3% | UACC-257 melanoma 16.8% | M14 melanoma 51.7%

COCC(=O)NC/C=C/c1ccc2ncnc(Nc3ccc(Oc4ccc(C)nc4)c(C)c3)c2c1
inactive: NCI-H23 lung 39.3% | NCI-H226 lung 53.5% | NCI-H322M lung 10.8% | HOP-62 NSCLC 58.8% | NCI-H460 lung 50.7% | HOP-92 NSCLC 23.8% | NCI-H522 lung 14.8% | A549/ATCC NSCLC 46% | 786-0 renal 55% | DU-145 prostate 30.7% | K-562 leukemia 47.9% | MDA-MB-231 breast 42.7% | RXF 393 renal 45.4% | SF-268 CNS 52.3% | SF-295 CNS 62.4% | SF-539 CNS 48% | UACC-257 melanoma 24.6% | M14 melanoma 13.1%
active: COLO 205 colon 9.48% | MALME-3M melanoma 4.79%

Cc1cn(-c2cc(NC(=O)c3ccc(C)c(Nc4nccc(-c5cccnc5)n4)c3)cc(C(F)(F)F)c2)cn1
active: K-562 leukemia -11.1% | MALME-3M melanoma -15% | RXF 393 renal -4.7% | M14 melanoma 8.64%
inactive: NCI-H23 lung 49.2% | NCI-H226 lung 67.1% | NCI-H322M lung 69.3% | HOP-62 NSCLC 47.5% | NCI-H460 lung 63.7% | HOP-92 NSCLC 70.7% | NCI-H522 lung 41.5% | A549/ATCC NSCLC 45.5% | 786-0 renal 71.4% | COLO 205 colon 19.8% | DU-145 prostate 46% | MDA-MB-231 breast 40% | SF-268 CNS 55.8% | SF-295 CNS 42.9% | SF-539 CNS 82.4% | UACC-257 melanoma 34.5%

CC(=O)C1=C(C)NC(SCc2nnc(-c3ccc(C)cc3)o2)=NC1c1ccc(F)cc1 (stereo not given)
inactive: NCI-H23 lung 95.2% | NCI-H226 lung 89.6% | NCI-H322M lung 92.8% | HOP-62 NSCLC 95.2% | NCI-H460 lung 106% | HOP-92 NSCLC 96.4% | NCI-H522 lung 85.9% | A549/ATCC NSCLC 91.2% | 786-0 renal 84.6% | COLO 205 colon 115% | DU-145 prostate 107% | K-562 leukemia 100% | MALME-3M melanoma 98% | MDA-MB-231 breast 93.6% | RXF 393 renal 103% | SF-268 CNS 111% | SF-295 CNS 108% | SF-539 CNS 93.4% | UACC-257 melanoma 111% | M14 melanoma 96%

Clc1ccc(Nc2nccc(Nc3ccc4[nH]ncc4c3)n2)cc1
inactive: NCI-H23 lung 45.7% | NCI-H226 lung 28.2% | NCI-H322M lung 74.8% | HOP-62 NSCLC 65.5% | NCI-H460 lung 41% | NCI-H522 lung 20.8% | A549/ATCC NSCLC 50.2% | 786-0 renal 57.4% | COLO 205 colon 42.2% | DU-145 prostate 49.8% | MALME-3M melanoma 87.5% | MDA-MB-231 breast 68.8% | RXF 393 renal 35.1% | SF-268 CNS 60.4% | SF-295 CNS 70.9% | SF-539 CNS 75.8% | UACC-257 melanoma 87.6% | M14 melanoma 43.8%
active: HOP-92 NSCLC -0.955% | K-562 leukemia -7.92%

CNC(=O)c1cc(Oc2cccc3nc(Nc4ccc(Cl)c(F)c4)ccc23)ccn1
inactive: NCI-H23 lung 62.4% | NCI-H226 lung 43.4% | NCI-H322M lung 78.8% | HOP-62 NSCLC 34.8% | NCI-H460 lung 60.6% | NCI-H522 lung 52.7% | A549/ATCC NSCLC 61.3% | 786-0 renal 41.7% | COLO 205 colon 84.3% | DU-145 prostate 71.3% | K-562 leukemia 83.8% | MDA-MB-231 breast 73.5% | SF-268 CNS 55.4% | SF-295 CNS 51.5% | SF-539 CNS 41.1% | UACC-257 melanoma 74.5% | M14 melanoma 80.2%
active: HOP-92 NSCLC 9.48% | MALME-3M melanoma 1.36% | RXF 393 renal 8.19%

Cc1cc(Nc2ncc(Cl)c(Nc3ccccc3S(=O)(=O)C(C)C)n2)c(OC(C)C)cc1C1CCNCC1
active: NCI-H23 lung -86.5% | NCI-H226 lung -64.8% | NCI-H322M lung -93.9% | HOP-62 NSCLC -94.5% | NCI-H460 lung -86.5% | HOP-92 NSCLC -92.3% | NCI-H522 lung -89.3% | A549/ATCC NSCLC -99.8% | 786-0 renal -91.2% | COLO 205 colon -88.2% | DU-145 prostate -99% | K-562 leukemia -53.5% | MALME-3M melanoma -84.9% | MDA-MB-231 breast -88% | RXF 393 renal -93.4% | SF-268 CNS -95.3% | SF-295 CNS -91.6% | SF-539 CNS -98.9% | UACC-257 melanoma -90.1% | M14 melanoma -95.2%

COc1ccc(/C(C)=C(\c2ccc(Cl)cc2)c2ccc(OCCN3CCCCCC3)cc2)cc1
inactive: NCI-H23 lung 51.3% | NCI-H226 lung 60.6% | NCI-H322M lung 79.5% | HOP-62 NSCLC 48.4% | NCI-H460 lung 32.3% | HOP-92 NSCLC 79.5% | NCI-H522 lung 51.5% | A549/ATCC NSCLC 39.4% | 786-0 renal 59.7% | COLO 205 colon 17.2% | DU-145 prostate 70.1% | K-562 leukemia 10.4% | MALME-3M melanoma 51.9% | MDA-MB-231 breast 57.4% | RXF 393 renal 69.5% | SF-268 CNS 72.3% | SF-295 CNS 54.6% | SF-539 CNS 56.8% | UACC-257 melanoma 58.3% | M14 melanoma 60%

Cc1[nH]c(/C=C2\C(=O)Nc3ccc(F)cc32)c(C)c1C(=O)NC[C@H](O)CN1CCOCC1
active: COLO 205 colon -8.22% | MALME-3M melanoma -7.48% | RXF 393 renal -17.1% | M14 melanoma 7.61%
inactive: NCI-H23 lung 27.1% | NCI-H226 lung 47.8% | NCI-H322M lung 26.2% | HOP-62 NSCLC 25.7% | NCI-H460 lung 19% | HOP-92 NSCLC 14.5% | NCI-H522 lung 45.4% | A549/ATCC NSCLC 27.4% | 786-0 renal 35.6% | DU-145 prostate 31.3% | K-562 leukemia 24% | MDA-MB-231 breast 29.8% | SF-268 CNS 40.9% | SF-295 CNS 64% | SF-539 CNS 28% | UACC-257 melanoma 42.3%

COC(=O)[C@H](Cc1ccccc1)NC(=O)[C@@H](OC)[C@@H]1Cc2cc3cc(OC4CC(OC5CC(O)C(O)C(C)O5)C(O)C(C)O4)c(C)c(O)c3c(O)c2C(=O)[C@H]1OC1CC(OC2CC(OC3CC(C)(O)C(O)C(C)O3)C(O)C(C)O2)C(O)C(C)O1 (stereo not given in full)
active: NCI-H23 lung -28.5% | NCI-H226 lung -33% | NCI-H322M lung 7.54% | HOP-62 NSCLC 4.37% | NCI-H460 lung 4.92% | HOP-92 NSCLC -17.5% | NCI-H522 lung -30.7% | A549/ATCC NSCLC 6.81% | 786-0 renal 0.647% | COLO 205 colon -36.7% | K-562 leukemia 5.63% | MALME-3M melanoma -54.8% | MDA-MB-231 breast -8.99% | RXF 393 renal -75% | SF-268 CNS -2% | SF-295 CNS -9.46% | SF-539 CNS -35.7% | UACC-257 melanoma -16.2% | M14 melanoma -60.8%
inactive: DU-145 prostate 11.8%

CC1(O)CC(c2nc(-c3ccc4ccc(-c5ccccc5)nc4c3)c3c(N)nccn23)C1 (stereo not given)
active: NCI-H322M lung 0.394% | HOP-92 NSCLC -13.2% | COLO 205 colon -22.2% | RXF 393 renal 2.73% | SF-539 CNS -2.47%
inactive: NCI-H23 lung 33.9% | NCI-H226 lung 36.1% | HOP-62 NSCLC 28.6% | NCI-H460 lung 25.2% | NCI-H522 lung 31.3% | A549/ATCC NSCLC 33.5% | 786-0 renal 43.8% | DU-145 prostate 34.1% | K-562 leukemia 36.9% | MALME-3M melanoma 30.4% | MDA-MB-231 breast 28.7% | SF-268 CNS 44.1% | SF-295 CNS 46.7% | UACC-257 melanoma 25.7% | M14 melanoma 42.5%

Reference: PubChem BioAssay (NCI)
